{
  "source": "PubChem BioAssay AID463173",
  "about": "(ICCB-Longwood Screening Facility, Harvard Medical School, 2010)",
  "note": "The whole screen tested about 52,000 compounds, of which about 1,700 (3.3%) were called active. Rule as the data show it: active = survival mostly below about 52% (no sharp cut-off); inactive = mostly above about 56%. What follows is part of a selection rich in actives, with near analogues and random picks from the rest.",
  "data": [
    {"system": "Wild type", "assay": "S. aureus survival, RN4220 and DeltatarO strains – OD600, teichoic acid synthesis inhibitors, primary screen (AID 463173)", "conditions": "S. aureus RN4220 wild type/DeltatarO growth, OD600, 18 h, active compounds read low, screened at 18.75 µg/mL (by protocol)", "values": [
      {"compound": "O=C(NC1CCCCC1)C(c1ccco1)N(C(=O)C1COc2ccccc2O1)c1cccc(F)c1", "note": "(stereo unspecified)", "survival": "132% (inactive)"},
      {"compound": "CC1=CC(C)(C)N(CC(=O)c2ccccc2)c2ccc(C)cc21", "survival": "109% (inactive)"},
      {"compound": "COc1cccc(CNC(=O)CCC(=O)N2CC3CCCN3c3ccccc32)c1", "note": "(stereo unspecified)", "survival": "65% (inactive)"},
      {"compound": "COc1ccccc1CNC(=O)CCc1c(C)c2cc3c(C)c(C)oc3cc2oc1=O", "survival": "114% (inactive)"},
      {"compound": "Cc1ccc(NC(=O)CSc2nc3ccccc3nc2N2CCOCC2)cc1", "survival": "59% (inactive)"},
      {"compound": "Cc1ccc(OC(=O)c2snnc2C)cc1C", "survival": "117% (inactive)"},
      {"compound": "Cc1ccccc1-c1nc(NC(=O)CSc2ncnc3sc4c(c23)CCCC4)ns1", "survival": "88% (inactive)"},
      {"compound": "CN(C)C(=O)Cn1c2[n+](c3ccccc31)CC(O)CS2", "note": "(stereo unspecified)", "survival": "103% (inactive)"},
      {"compound": "O=C(CSc1nc(=O)n(Cc2ccco2)c2c1CCC2)Nc1cccc(F)c1", "survival": "72% (inactive)"},
      {"compound": "O=C(Nc1ccc(F)c(F)c1)C1CCCN1S(=O)(=O)c1cccc2nsnc12", "note": "(stereo unspecified)", "survival": "77% (inactive)"},
      {"compound": "COc1cc(OC)c(NC(=O)c2cnn(-c3cccc(Cl)c3C)c2C2CCN(C(=O)OC(C)(C)C)CC2)cc1Cl", "survival": "53% (inactive)"},
      {"compound": "O=C(Oc1ccc(Cl)cc1)c1cc(-c2ccc3c(c2)OCCO3)on1", "survival": "108% (inactive)"},
      {"compound": "Fc1ccc(NCc2nc3ccccc3n2CCOc2ccccc2Cl)cc1", "survival": "95% (inactive)"},
      {"compound": "CCN(C(=O)Cn1c(C(=O)OC)cc2oc3ccccc3c21)c1cccc(C)c1", "survival": "24% (active)"},
      {"compound": "Cc1ccc(NC(=O)c2oc3ccc(S(=O)(=O)N4CCC5(CC4)OCCO5)cc3c2C)c(C)c1", "survival": "143% (inactive)"},
      {"compound": "COCCNC(=O)CCN1C(=O)c2cccnc2Oc2ccc(C)cc21", "survival": "70% (inactive)"},
      {"compound": "COc1ccc(-c2c3c(=O)n(C)c(=O)n(C)c3c3n2-c2ccccc2NC3c2ccc(O)cc2O)cc1", "note": "(stereo unspecified)", "survival": "-8% (active)"},
      {"compound": "CC(=O)c1nn(-c2ccc(OC(F)(F)F)cc2)nc1Nc1ccc(C)cc1", "survival": "96% (inactive)"},
      {"compound": "CCc1ccccc1NC(=O)c1cc(S(=O)(=O)NCCc2ccc(OC)c(OC)c2)ccc1F", "survival": "0% (active)"},
      {"compound": "O=C(CCn1c(=O)c2cccn2c2cccnc21)NCc1ccccc1Br", "survival": "93% (inactive)"},
      {"compound": "CC1CCN(C(=O)CN(C)S(=O)(=O)c2ccc3ccccc3c2)CC1", "survival": "115% (inactive)"},
      {"compound": "O=C(NCc1ccccc1)c1ccc2c(c1)N(Cc1cccc(Cl)c1)C(=O)c1ccccc1S2(=O)=O", "survival": "74% (inactive)"},
      {"compound": "Cc1nn2c(=O)cc(COC(=O)Cc3ccccc3)nc2s1", "survival": "80% (inactive)"},
      {"compound": "Cc1nn(C(=O)c2ccccc2)c(C)c1S(=O)(=O)N1CCCCCC1", "survival": "80% (inactive)"},
      {"compound": "Cc1cccc(NC(=O)CSc2nc3n[nH]c(C)c3c(=N)n2-c2cccc(Cl)c2)c1", "survival": "14% (active)"},
      {"compound": "Cc1cc(C)cc(Nc2cc(-c3ccccc3)nc(C)n2)c1", "survival": "10% (active)"},
      {"compound": "Cc1ccc(NC(=O)CCc2c(C)nn(-c3ccc(N4CCCCC4)nn3)c2C)cc1F", "survival": "146% (inactive)"},
      {"compound": "Cc1ccccc1CCNC(=O)c1ccc2c(c1)c(C)c(C)n2Cc1ccccc1", "survival": "124% (inactive)"},
      {"compound": "CC1CCN(C(=O)c2ccc3c(c2)OCCO3)CC1", "survival": "105% (inactive)"},
      {"compound": "CCOC(=O)c1c(S(=O)(=O)N2CCC(C(=O)Nc3ncccc3C)CC2)c(C)n(C)c1C", "survival": "72% (inactive)"},
      {"compound": "CCCCCn1c(NCc2ccc(OC)cc2)nc2ccccc21", "survival": "-2% (active)"},
      {"compound": "Cc1ccccc1NC(=O)CSc1nc2ccc(NC(=O)COc3ccccc3F)cc2s1", "survival": "81% (inactive)"},
      {"compound": "CN(C(=O)CSc1nc2ccc(NC(=O)c3cccs3)cc2s1)c1ccccc1", "survival": "77% (inactive)"},
      {"compound": "CCOC(=O)C(CC)Sc1ncnc2sc3c(c12)CCCC3", "note": "(stereo unspecified)", "survival": "-3% (active)"},
      {"compound": "CCOC(=O)c1cc(-c2ccc(OC)c(S(=O)(=O)NCc3ccccc3Cl)c2)on1", "survival": "79% (inactive)"},
      {"compound": "COc1cc(OC)c(NC(=O)CN(C)S(=O)(=O)c2ccc3c(c2)CCCC(=O)N3)cc1Cl", "survival": "1% (active)"}
    ]}
  ]
}
